These results are taken from PubChem BioAssay (NCATS).

Results filed as inconclusive are left out. Where a call stands in place of a potency, no number is given. Calls of active or inactive are those of the source. Calls follow the shape of the dose curve; as a rule, active = well fitted cell-killing curve with a large enough effect; inconclusive = small, poorly fitted or top-dose-only effect, or effect the other way; inactive = no such curve, though single readings can be large or run the other way.
Potency is read from the fitted curve at half-maximal effect.

This assay is described as follows: Quantitative highthroughput screen to assess conditional lethalithy of SEM cells grown in Human Plasma-Like Medium with dialyzed fetal bovine serum (HPLM+ds) (AID 1963882). Also: nearly all actives have a fitted effect of over 35% in size. Conditions: SEM B-ALL cells in HPLM+ds, CellTiter-Glo viability, 48 h; series mostly up to 45.8 µM. The method, boiled down: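 Each medium arm—HPLM with 10% dialyzed FBS, or RPMI1640 with 5 mM glucose and 10% untreated or dialyzed FBS—was screened against an 11-point, 3-fold compound titration for 48 h at 37 °C, with CellTiter-Glo luminescence as endpoint.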
In general terms: Cellular ATP, detected with luciferase, serves as a proxy for viable cell number.
`CN1CCN(c2ccc(C(=O)Nc3n[nH]c4ccc(Cc5cc(F)cc(F)c5)cc34)c(NC3CCOCC3)c2)CC1`: the Potency is 4.17 µM (active).
The entry for `CN1C2CCC1CC(OC(=O)C(CO)c1ccccc1)C2` (configuration not stated) is “inactive”.
The value for `Clc1ccc2c(c1)C(N1CCNCC1)=Nc1ccccc1O2` was “inactive”.
Turning to `Fc1ccc(CNc2ncnc3ccc(F)cc23)cc1`, the Potency entry was “inactive”.
Consider `O=C1NC(=O)C(c2cnc3ccccn23)=C1c1cn2c3c(cccc13)CN(C(=O)N1CCOCC1)CC2`, for which the Potency is 0.0066 µM (active).
Consider `CO[C@@H]1C(N(C)C(=O)c2ccccc2)C[C@H]2O[C@]1(C)n1c3ccccc3c3c4c(c5c6ccccc6n2c5c31)C(=O)NC4=O` (some centres not stated), for which the Potency is 4.69 µM (active).
The entry for `CC(C)(C)c1cc(C(C)(C)C)c(NC(=O)c2c[nH]c3ccccc3c2=O)cc1O` is “inactive”.
The value for `CC(C)c1cc(-c2n[nH]c(=O)n2-c2ccc3c(ccn3C)c2)c(O)cc1O` was 0.0743 µM (active).
The figure for `Cc1ccc(C(=O)Nc2cccc(C(F)(F)F)c2)cc1-c1ccc2nc(NCCN3CCOCC3)ncc2c1` is 4.69 µM (active).
In the case of `COc1ccc(-c2oc3c(CC=C(C)C)c(O)cc(O)c3c(=O)c2O)cc1`, the Potency entry was “inactive”.
In the case of `COCCCOc1cc(C[C@@H](C[C@H](N)[C@@H](O)C[C@H](C(=O)NCC(C)(C)C(N)=O)C(C)C)C(C)C)ccc1OC`, the Potency entry is “inactive”.
Consider `Clc1ccccc1C(c1ccccc1)(c1ccccc1)n1ccnc1`, for which the Potency result was “inactive”.
In the case of `C=CC(=O)Nc1ccc2ncnc(Nc3ccc(OCc4cccc(F)c4)c(Cl)c3)c2c1`, the Potency was 7.43 µM (active).
As to `O=c1c(O)c(-c2ccc(O)c(O)c2)oc2cc(O)cc(O)c12`, the Potency entry is “inactive”.
For `CCCc1cc(C(N)=S)ccn1`, the Potency result was “inactive”.
For the compound `CC(=O)Nc1ccc([C@H](C)C(=O)Nc2ncc(C(C)C)s2)cc1`, the Potency is 6.62 µM (active).
For `CC(C)C[C@H](NC(=O)CNC(=O)c1cc(Cl)ccc1Cl)B1OC(=O)CC(CC(=O)O)(C(=O)O)O1` (some centres not stated), the Potency was 0.118 µM (active).
The value for `CNC(=O)c1ccc2c(C(=Nc3cccc(CN(C)C)c3)c3ccccc3)c(O)[nH]c2c1` was 1.87 µM (active); that for `O=C(c1ccc(F)cc1)N1CCC[C@H](c2nc(-c3ccc(F)cc3)no2)C1` was “inactive”; that for `CC(=O)NC(C)c1ccc(Oc2ccc(OC(C)C)cc2)cc1` (configuration not stated) was “inactive”.
With `COc1c2occc2cc2ccc(=O)oc12`, the Potency result was “inactive”.
Take `COc1ccc(-n2nc(C(N)=O)c3c2C(=O)N(c2ccc(N4CCCCC4=O)cc2)CC3)cc1`: the Potency entry was “inactive”.
In the case of `O=C(O)CCNC(=O)c1ccc(N=Nc2ccc(O)c(C(=O)O)c2)cc1`, the Potency result is “inactive”.
Take `CNC(=O)[C@H](Cc1ccccc1)NC(=O)[C@H](CC(C)C)[C@H](CSc1cccs1)C(=O)NO`: the Potency was 16.6 µM (active).
The figure for `N#Cc1ccnc(Nc2cc(C3CCN(C4COC4)CC3)cc(N3CCC(F)(F)C3)n2)c1` is 13.2 µM (active); for `Cc1cc([C@@H](C)Nc2ccccc2C(=O)O)c2nc(N3CCOCC3)cc(=O)n2c1` it is 13.6 µM (active); for `O=C1CCCC2=C1C(c1[nH]ncc1Cl)N=C(Nc1nc3ccccc3o1)N2` (configuration not stated) it is “inactive”.
In the case of `CCN1CCN(c2ccc(Nc3cc(N(C)C(=O)Nc4c(Cl)c(OC)cc(OC)c4Cl)ncn3)cc2)CC1`, the Potency was 4.18 µM (active).
`Cc1nc(Nc2n[nH]c3c2CN(C(=O)N[C@H](CN(C)C)c2ccccc2)C3(C)C)c2sccc2n1`: the Potency was 0.743 µM (active).
With `CC(=O)CC(c1ccccc1)c1c(O)c2ccccc2oc1=O` (configuration not stated), the Potency result is “inactive”.
In the case of `CON(C)C(=O)N1N=C(c2cc(F)ccc2F)S[C@@]1(CCCN)c1ccccc1`, the Potency is 0.0052 µM (active).
The value for `N#CC1(c2ccc(NC(=O)c3cccnc3NCc3ccncc3)cc2)CCCC1` was “inactive”.
